The list is not random: actives were taken first. Their share in the collection is about 2.6%.
CRFBP-R2 block = CRF-BP/CRF-R2 complex antagonism; HEK293 CRF-R2/CRF-BP, CRF-induced calcium fluorescence; inhibition, % at 11.8 µM; AID 588475; actives 0.59% (n = 350,000);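 active = inhibition of the ligand-induced calcium signal above about 50% at the single tested concentration, limit read from the data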
Myeloid diff MLP = compounds promoting myeloid differentiation; ER-HoxA9 myeloid progenitors, lysozyme-GFP differentiation, flow cytometry; AID 624256; calls only at 10 µM; actives 1% (n = 360,000);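 active = normalized GFP-positive differentiation at or above the plate's own cutoff, the solvent-only control mean plus 3 SD; inconclusive = no clear call, values can overlap the other calls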;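 also: cells exposed to compound for four days before flow analysis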
IDE cell activ = IDE (human) activation, cell-based; HEK cells, FAbeta-B cleavage, fluorescence polarization; 0% vehicle, 100% cell-free pure enzyme wells; activation, % at 5.96 µM; actives 0.073% (n = 340,000); AID 493087;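 active = activation above the mean of all tested compounds plus 3 SD, set per screening campaign, cut at about 17% in these data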
Target sequence (P14735 whole entry, looked up): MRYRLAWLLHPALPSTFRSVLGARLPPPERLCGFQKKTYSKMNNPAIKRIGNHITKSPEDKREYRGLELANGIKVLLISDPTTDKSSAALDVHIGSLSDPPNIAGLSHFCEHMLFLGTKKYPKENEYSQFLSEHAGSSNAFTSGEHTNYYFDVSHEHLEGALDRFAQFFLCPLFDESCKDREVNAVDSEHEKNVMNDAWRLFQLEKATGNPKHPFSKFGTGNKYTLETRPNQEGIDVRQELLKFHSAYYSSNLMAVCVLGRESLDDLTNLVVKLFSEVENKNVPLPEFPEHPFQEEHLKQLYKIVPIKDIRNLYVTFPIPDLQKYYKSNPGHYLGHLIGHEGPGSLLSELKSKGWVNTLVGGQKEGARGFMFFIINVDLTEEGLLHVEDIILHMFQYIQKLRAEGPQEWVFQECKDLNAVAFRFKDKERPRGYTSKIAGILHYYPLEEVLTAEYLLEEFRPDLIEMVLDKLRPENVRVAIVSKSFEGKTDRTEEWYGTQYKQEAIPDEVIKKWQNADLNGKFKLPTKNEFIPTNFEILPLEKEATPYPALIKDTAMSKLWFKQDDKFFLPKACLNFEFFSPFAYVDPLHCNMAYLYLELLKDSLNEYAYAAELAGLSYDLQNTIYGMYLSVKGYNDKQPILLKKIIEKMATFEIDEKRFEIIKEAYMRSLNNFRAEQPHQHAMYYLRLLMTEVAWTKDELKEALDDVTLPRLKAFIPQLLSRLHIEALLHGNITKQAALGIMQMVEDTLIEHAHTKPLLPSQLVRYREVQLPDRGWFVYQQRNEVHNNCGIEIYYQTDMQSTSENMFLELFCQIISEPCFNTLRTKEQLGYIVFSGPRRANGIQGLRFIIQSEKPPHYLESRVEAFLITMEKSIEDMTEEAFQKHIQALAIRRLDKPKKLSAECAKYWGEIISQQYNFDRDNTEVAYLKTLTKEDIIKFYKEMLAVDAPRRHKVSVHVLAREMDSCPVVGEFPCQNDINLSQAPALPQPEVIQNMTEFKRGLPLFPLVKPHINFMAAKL
IDE cell inh = inhibits human insulin-degrading enzyme in HEK cells | P14735 | inhibition, % at 5.59 µM | AID 434962 | actives 0.41% (n = 320,000) | FAbetaB cleavage, fluorescence polarization;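 active = percent inhibition above the average of all tested compounds plus 3 SD, set per screening campaign, cut at about 16% in these data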;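 also: IDE supplied by intact live HEK cells; FP after avidin binding of uncleaved biotin substrate so inhibition keeps polarization high; 0% = DMSO wells and 100% = 60 µM reference IDE inhibitor Ii1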
CRFR2-BP ag = CRF-BP/CRF-R2 complex agonism | HEK293 CRF-R2/CRF-BP, calcium dye fluorescence (FLIPR); percent of saturating CRF peptide response | activation, % at 13.2 µM | actives 0.46% (n = 350,000);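 active = activation of at least 50%, plus an integration ratio under a set limit after plate pattern correction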;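 also: plate controls were neutral control wells without compound for no effect and CRF at EC100 for full effect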
TPT1 inhibitor = inhibitors of Candida albicans tRNA 2'-phosphotransferase TPT1; recombinant caTPT1, FP RNA substrate dephosphorylation; inhibition, % at 5 µM; actives 0.81% (n = 300,000);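 active = inhibition above the mean of all tested compounds plus 3 SD, set per screening campaign, cut at about 24% in these data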;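 also: plate controls were DMSO alone for no effect and ferristatin control at 100 nM for full effect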
Myeloid diff CP1 = compounds promoting myeloid differentiation. ER-HoxA9 myeloid progenitors, GFP/Mac1 double-positive flow. actives 2% (n = 2,300). shares compounds with Myeloid diff MLP. AID 651706. calls only;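 active = share of green or green-and-red cells above 9 and 9% in run 1 or 4 and 3% in run 2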
GFP autofluor = flagged as fluorescent in myeloid differentiation counter-screen; AID 651707; ER-HoxA9 myeloid progenitors, no estrogen, GFP autofluorescence flow cytometry; vehicle wells 0%, positive control 100%; fluorescence response, % (concentration not given with the values); shares compounds with Myeloid diff MLP; actives 7.4% (n = 2,300);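 active = over 5% cells positive for green fluorescent reporter, or over 2% positive for both it and APC stain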;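 also: range taken on the double positive population between DMSO and positive control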
Active calls of the source: *; i = inactive; ? = inconclusive; · = no result given; + = active, no number.

SMILES	CRFBP-R2 block	Myeloid diff MLP	IDE cell activ	IDE cell inh	CRFR2-BP ag	TPT1 inhibitor	Myeloid diff CP1	GFP autofluor
O=C1/C(=C/c2ccc3c(c2)OCO3)Oc2cc(OCC(=O)N3CCC[C@H]3C(=O)O)ccc21	10	i	7	3	5	10	·	·
O=C(O)C1CCCCC1C(=O)Nc1cccc(Cl)c1Cl (stereo not given)	6	i	1	4	-1	8	·	·
O=c1nc(/C=C/c2cc([N+](=O)[O-])ccc2Cl)cc(C(F)(F)F)[nH]1	16	i	4	9	0	-3	·	·
COc1ccccc1/C=C/C1(C(=O)NC2CCCC2)CC(=O)N1c1ccccc1 (stereo not given)	26	+	-2	0	4	-1	i	0
O=S1(=O)N=C(N2CCN(Cc3ccccc3)CC2)c2ccccc21	-1	+	2	-5	-2	-3	i	0
CN(C)CCN1CCN(C2CN(C3CCCC3)S(=O)(=O)C2)CC1 (stereo not given)	·	i	·	·	·	·	·	·
CC1(C)Nc2ccccc2N(CC(=O)N2CCCCC2)C1=O	10	i	0	-3	0	1	·	·
O=c1[nH]c2ccccc2nc1-c1nnnn1C1CCCC1	·	i	·	·	·	·	·	·
C[C@@H]1CN([C@@H](C)CO)S(=O)(=O)c2ccc(Br)cc2O[C@H]1CN(C)C(=O)CN(C)C	-4	+	·	·	7	·	i	0
O=[N+]([O-])c1cc(-c2ccc(C(=S)N3CCOCC3)o2)ccc1Cl	-28	+	2	6	1	-11	i	0
CC(C)c1nc(CNC(=O)CC2C(=O)NCCN2Cc2ccccc2)cs1 (stereo not given)	3	i	·	·	0	·	i	0
COc1ccccc1-c1cc(C(=O)NC2CCN(C)CC2)c2ccc(Cl)c(C)c2n1	-1	+	3	-1	1	1	i	0
Clc1ccccc1-c1nnc(CNC2CC2)o1	-2	i	0	1	0	0	·	·
CC(C)(Cc1nc2ccccc2[nH]1)c1nc2ccccc2[nH]1	1	i	·	·	5	·	·	·
Cn1c(=O)c2c(nc3n2CC(COc2ccccc2)O3)n(C)c1=O (stereo not given)	7	i	-1	·	0	·	·	·
OCC[C@H]1C[C@H](O)[C@@H](O)[C@@]2(OCCCc3ccccc32)O1	-5	+	5	2	1	-1	i	0
COc1ccc(NC(=S)N2C3CCC2CC(NC(=O)NC24CC5CC(CC(C5)C2)C4)C3)c(OC)c1 (stereo not given)	-4	i	0	-3	-1	-3	·	·
COc1ccc(CCN2C(=NC(C)=O)SC3CS(=O)(=O)CC32)cc1OC (stereo not given)	-12	i	4	3	-1	-1	·	·
COc1cc(/C=C2\SC(=S)N(CCC(=O)N3CCN(C)CC3)C2=O)cc(OC)c1OC	-1	+	0	-2	0	4	i	0
CC(C)(C)c1ccc(C(=O)NC2CCN(Cc3ccccc3)CC2)cc1	-11	i	2	-4	11	1	·	·
CCOc1cc(C)c(S(=O)(=O)Nc2ccc(Cl)cn2)cc1C	23	i	-1	-4	0	-1	i	0
Clc1cccc(CNc2ccn3nc(-c4ccc(OCc5ccccc5)cc4)cc3n2)c1	·	+	·	·	·	·	i	1
c1cc(SC2CCCCC2)cc(-c2nc3cnccn3c2NC2CCCCC2)c1	-14	i	1	-1	6	·	i	0
Cc1ccc(CC(CC(=O)O)C(=O)NC2CCCCC2)cc1 (stereo not given)	-2	+	1	9	-1	0	i	0
CC(C)OC(=O)CSc1nnc(Cc2ccccc2)n1C	-14	+	1	1	3	3	i	0
SMILES	CRFBP-R2 block	Myeloid diff MLP	IDE cell activ	IDE cell inh	CRFR2-BP ag	TPT1 inhibitor	Myeloid diff CP1	GFP autofluor
CS(=O)(=O)c1nc(S(=O)(=O)c2ccc(Cl)cc2)c(N2CCOCC2)s1	-14	i	3	2	0	0	i	0
O=C(C[n+]1cccc2ccccc21)c1ccc(Br)cc1	-5	+	3	2	6	11	i	1
Cc1c(OCC(=O)NCCCN2CCOCC2)ccc2c3c(c(=O)oc12)CCCC3	-8	i	0	-1	1	-2	·	·
COc1ccccc1OCc1nnc(SCCN2CCOCC2)o1	24	i	-5	9	-1	1	i	0
Cc1nc(SCC(=O)Nc2ccccc2C(F)(F)F)c2c(=O)n(C)c(=O)n(C)c2n1	9	+	0	-3	7	-4	i	0
OC1(CN2CCOCC2)C2CN3CCN(C2)CC1(c1ccccc1)C3 (stereo not given)	7	+	1	-5	-1	1	i	0
CCNc1nc(SCC(N)=O)nc2sc3c(c12)CCN(C)C3	23	i	5	·	4	·	i	0
COc1ccccc1NS(=O)(=O)c1cc(NC(=O)c2[nH]c(C)c(C(C)=O)c2C)ccc1N1CCOCC1	30	i	3	-3	-2	-4	·	·
COc1cc(C(=O)OCC(=O)NC2CCCCC2)cc2c1OCCO2	20	+	-2	2	9	·	i	1
CCOP(=O)(OCC)C(NC(=O)Nc1ccc(Cl)c(Cl)c1)C(N)=O (stereo not given)	14	i	3	0	-1	-7	i	0
COc1ccc(CCNc2nc(C)c(C(C)=O)s2)cc1OC	-1	i	-5	2	0	-2	·	·
Cc1nn(-c2ccccc2)c(N2CCCC2)c1/C=N/NC(=S)Nc1ccccc1F	-43	+	4	0	1	-1	+	1
COc1ccc(Nc2cccc3ccccc23)cc1	7	i	0	4	-1	-6	·	·
Cc1cc(-n2ccnc2)n2c(nc3ccccc32)c1C#N	-1	i	2	-2	3	10	·	·
Cc1cc(Cl)c(OCCCn2cncn2)c(Br)c1	12	i	-1	3	0	-1	·	·
N#CCCSc1nc(N2CCOCC2)c2c(c1C#N)CCCC2	-18	i	0	6	-3	-4	i	0
Cc1cc(Cl)ccc1NC(=O)COC(=O)c1c(C)noc1C	3	i	2	10	-1	·	·	·
COc1ccc(-n2c(N)c(C(=O)NCC3CCCO3)sc2=S)cc1 (stereo not given)	-9	+	5	-1	1	-11	i	0
NNC(=O)c1[nH]c2ccc(Cl)cc2c1-c1ccccc1	-32	i	-3	3	-1	-6	i	2
Nc1ccc(Cc2ccc([N+](=O)[O-])cc2)cc1	33	i	2	·	-3	·	·	·

Compound activity as filed in PubChem.
